Pf growth 48h = inhibits P. falciparum growth in the first generation, 48 h. 310,000 tested, 5.9% active. P. falciparum luciferase growth in erythrocytes, 48 h. Potency, µM (doses to about 28.7 µM), most hits filed as inhibitors. AID 504832
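Cell-based growth assay: transgenic P. falciparum expressing firefly luciferase, cultured in red cells within RPMI 1640 containing 0.5% w/v Albumax, 24 mM bicarbonate and gentamycin. A drop in luciferase activity indicates inhibition.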
Shiga inhibitor = Shiga toxin inhibition | inhibition, % at 38.7 µM | 290,000 tested, 9.2% active | Vero cells, Shiga toxin protein synthesis inhibition reporter | AID 2315; in the data active means inhibition mostly above about 28%, no sharp cut-off; inactive means mostly below about 43%
CHX counter = counter-screen hit for Shiga toxin inhibitors, cycloheximide. cell reporter, cycloheximide protein synthesis inhibition counterscreen. max response, %. 300,000 tested, 12% active. AID 2314; in the data active means max response mostly above about 13%, no sharp cut-off; inactive means mostly below about 14%; further: read at 38.3 µM for the half of the compounds with a filed dose
AMA1-RON2 inh = inhibitors of Plasmodium falciparum AMA1-RON2 interaction | 360,000 tested, 0.2% active | AlphaScreen AMA1-biotinylated RON2 peptide binding | AID 720542 | Potency, µM (top dose mostly 58.2 µM), actives largely listed as inhibitors; further: nearly all actives have a fitted effect of over 45% in size
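AMA1 (3D7) with his tag at 25 nM final met compounds first, then biotinylated RON2 peptide at 25 nM; detection used donor plus acceptor beads, 10 µg/mL apiece, read by AlphaScreen after 30 min at room temperature.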
HCV inh = inhibitors of hepatitis C virus infection | Huh7.5.1 HCVcc-Cre infection, luciferase reporter, 44 h | Potency, µM (series often up to 41.8 µM), usual class: inhibitors | 340,000 tested, 3.4% active
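A cell-based infection assay in which seeded cells (1,000 per well) receive test compound after 4 h, are inoculated with HCVcc-Cre at approximately 0.5 moi, and are incubated 44 h before luminescence detection.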
Pf growth 96h = P. falciparum growth inhibition at 96 hour, primary screen for plastid delayed-death inhibitors; P. falciparum luciferase reporter growth, 96 h; Potency, µM (titrated, usually from 28.7 µM), hits mostly inhibitors; 320,000 tested, 6.9% active
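96 h incubation, 37 C, 5% CO2, of luciferase-reporter P. falciparum-infected RBCs (2% hematocrit, 0.05% parasitemia final) with test compounds; endpoint luminescence.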
Numbers stand for hits; [ ] = remark or other dose. Most compounds without a hit are left out; they make up all but 21% or so of the library. Unless noted, the call rests on the fitted dose curve; in most records, active means well fitted curve in the direction sought with a large enough effect; inconclusive means small, poorly fitted or top-dose-only effect, or another doubt; inactive means no such curve, though single readings can be large; an effect the other way counts as inactive or inconclusive.

For Cc1noc(C)c1S(=O)(=O)NC(=O)C1(C)CCN1C(=O)Cc1ccc(Cl)cc1Cl (stereo unspecified) the results were AMA1-RON2 inh inactive.
O=C(NCCSc1c[nH]c2ccccc12)c1ccc(Br)o1 was read as Pf growth 48h inactive, Shiga inhibitor inactive, CHX counter inactive, AMA1-RON2 inh inactive, HCV inh inactive and Pf growth 96h 2.1µM.
CSc1ncnc2c1ncn2CCCNCC(c1ccccc1)c1ccccc1 was read as AMA1-RON2 inh inactive.
Screening CC(C)c1ccc(C2(O)C(=O)Nc3cc(Br)ccc32)c(O)c1 (stereo unspecified) returned Pf growth 48h 13.1µM, Shiga inhibitor inactive, CHX counter inactive, AMA1-RON2 inh inactive, HCV inh inactive and Pf growth 96h 13.1µM.
Screening CCc1cc(C(=O)OC)c(NC(=O)c2ccoc2C)s1 returned Pf growth 48h inconclusive, Shiga inhibitor inactive, CHX counter inactive, AMA1-RON2 inh inactive, HCV inh 10µM and Pf growth 96h inconclusive.
For CC(OC(=O)CNC(=O)c1ccccc1F)C(=O)Nc1nc(-c2ccccc2)cs1 (stereo unspecified) the results were Pf growth 48h inactive, Shiga inhibitor 101, CHX counter 66, AMA1-RON2 inh inactive, HCV inh inactive and Pf growth 96h inactive.
`CC1CC(C)(C)CC2(C1)NC(=O)N(CC(=O)Nc1c(F)cccc1F)C2=O` (stereo unspecified) gave Pf growth 48h inactive, AMA1-RON2 inh inactive, HCV inh inactive and Pf growth 96h inactive.
CCN(c1ccccc1)S(=O)(=O)c1ccc(Cl)c(C(=O)NCC2CCCO2)c1 (stereo unspecified) was read as Pf growth 48h inactive, Shiga inhibitor inactive, CHX counter inactive, AMA1-RON2 inh inactive, HCV inh inactive and Pf growth 96h inactive.
For CCOC(=O)c1sc(=S)n(-c2ccc3c(c2)OCO3)c1N the results were Pf growth 48h inactive, Shiga inhibitor inactive, CHX counter 30, AMA1-RON2 inh inactive, HCV inh inactive and Pf growth 96h inactive.
Screening CCOC(=O)[C@]12CCC=C1N(Cc1cccc3ccccc13)C(=O)[C@H](CC(=O)N1CCN(C(=O)C3CC3)CC1)C2 returned AMA1-RON2 inh inactive.
`COc1cccc(C=NCCCN=Cc2cccc(OC)c2O)c1O` gave Pf growth 48h inconclusive, Shiga inhibitor inactive, CHX counter inactive, AMA1-RON2 inh inactive, HCV inh inactive and Pf growth 96h inactive.
Screening Oc1ccccc1CNc1ccc2c(c1)OCCO2 returned Pf growth 48h inactive, Shiga inhibitor 67, CHX counter 41, AMA1-RON2 inh inactive, HCV inh inactive and Pf growth 96h inactive.
`COc1cccc(OCC(=O)Nc2ccccc2C(=O)Nc2ccc(C(=O)O)cc2)c1` gave Pf growth 48h inconclusive, Shiga inhibitor inactive, CHX counter inactive, AMA1-RON2 inh inactive, HCV inh inactive and Pf growth 96h inactive.
COc1cccc(C(=O)Nc2cccc(C(C)=O)c2)c1 was read as Pf growth 48h inactive, Shiga inhibitor 18, CHX counter 87, AMA1-RON2 inh inactive, HCV inh inactive and Pf growth 96h inactive.
CSc1ncccc1C(=O)OCC(=O)NC(C)CCc1ccccc1 (stereo unspecified) was read as AMA1-RON2 inh inactive and HCV inh inactive.
`COc1ccccc1N1CCN(C(=O)C2CCCN(S(=O)(=O)c3ccc4c(c3)oc(=O)n4C)C2)CC1` (stereo unspecified) gave Pf growth 48h 12µM, Shiga inhibitor inactive, CHX counter inactive, AMA1-RON2 inh inactive, HCV inh inconclusive and Pf growth 96h inactive.
`COc1ccc([C@H]2N[C@]3(CCCN(Cc4ccco4)C3=O)[C@H]3C(=O)N(Cc4ccccc4)C(=O)[C@@H]23)cc1` gave AMA1-RON2 inh inactive.
For COc1ccc(C)cc1NC(=O)C(OC(=O)CNC(=O)c1cccc(F)c1)c1ccccc1 (stereo unspecified) the results were Pf growth 48h inactive, Shiga inhibitor inactive, CHX counter inactive, AMA1-RON2 inh inactive, HCV inh inconclusive and Pf growth 96h inactive.
`CCCCN1C(=O)NC(=O)C2(Cc3c(nc4c(C)cccn4c3=O)N3CCc4ccccc4C32)C1=O` (stereo unspecified) gave Pf growth 48h 9.3µM, Shiga inhibitor inactive, CHX counter inactive, AMA1-RON2 inh inactive, HCV inh inconclusive and Pf growth 96h inactive.
Screening O=C(Cc1ccc(NC(=O)C2CCCN(C(=O)C3CC3)C2)cc1)Nc1ccc(C(=O)N2CCOCC2)cc1 (stereo unspecified) returned AMA1-RON2 inh inactive and HCV inh inactive[8.37 µM].
Screening Cc1cccc(Nc2ccc(C(=O)N3CCOCC3)cn2)c1 returned Pf growth 48h inactive, Shiga inhibitor 65.6, CHX counter 46.1, AMA1-RON2 inh inactive, HCV inh inactive and Pf growth 96h inconclusive.
`O=S(=O)(c1ccccc1)n1c(C(O)c2ccccn2)cc2ccccc21` (stereo unspecified) gave Pf growth 48h inactive, Shiga inhibitor inactive, CHX counter inactive, AMA1-RON2 inh inactive, HCV inh inactive and Pf growth 96h inactive.
Screening C/C(=C\c1ccccc1)C(=O)Nc1nc2ccc([N+](=O)[O-])cc2s1 returned Pf growth 48h inactive, Shiga inhibitor inactive, CHX counter 19, AMA1-RON2 inh inactive[11.6 µM], HCV inh inactive and Pf growth 96h inactive.
`O=C(Nc1ccnn1C1CCN(C2CCC2)CC1)c1ccccc1` gave Pf growth 48h inactive, Shiga inhibitor inactive, CHX counter inactive, AMA1-RON2 inh inactive and Pf growth 96h 11.7µM.
COCCn1c(C)cc(C(=O)COc2cccnc2[N+](=O)[O-])c1C was read as Pf growth 48h inactive, Shiga inhibitor 53.3, CHX counter 31.9, AMA1-RON2 inh inactive, HCV inh inactive and Pf growth 96h inactive.
Screening Cc1ccccc1/C=C/c1cccc[n+]1C returned Pf growth 48h 4.7µM, Shiga inhibitor inactive, CHX counter inactive, AMA1-RON2 inh inactive, HCV inh 6.3µM and Pf growth 96h inconclusive.
`CCO[C@@H]1OC(C(=O)N2CCN(C)CC2)=C[C@H](C2CCCCC2)[C@H]1CCCO` gave Pf growth 48h inactive, Shiga inhibitor inactive, CHX counter inactive, AMA1-RON2 inh inactive, HCV inh inactive and Pf growth 96h inactive.
Cc1ccc2c(c1)-n1c(nc3ccccc3c1=O)C(CC(C)C)NC2=O (stereo unspecified) was read as HCV inh inactive.
Screening CC(=O)Oc1ccc(N(C(C)=O)S(=O)(=O)c2ccc(C)c([N+](=O)[O-])c2)cc1 returned Pf growth 48h inactive, Shiga inhibitor inactive, CHX counter inactive, AMA1-RON2 inh inactive, HCV inh inactive and Pf growth 96h 2.62µM.
COCCNC(=O)c1nc2c(nnn2Cc2cc(C)ccc2C)c(=O)[nH]1 was read as Pf growth 48h inactive, Shiga inhibitor inactive, CHX counter inactive, AMA1-RON2 inh inactive, HCV inh inactive and Pf growth 96h 9.28µM.
Screening C[n+]1ccccc1/C=C/c1ccc([N+](=O)[O-])cc1 returned Pf growth 48h 1.3µM, Shiga inhibitor inactive, CHX counter inactive, AMA1-RON2 inh inactive, HCV inh 10µM and Pf growth 96h inactive.

Bioassay records: PubChem, National Center for Advancing Translational Sciences (NCATS)
